The text below walks through data of PubChem BioAssay (EPA / NIEHS).

Where “and” joins values, the source holds several entries; their conditions need not be identical. Equal values may be shown once. Where a structure was tested more than once in an assay, its records may differ in their call. Calls of active or inactive are those of the source. Rule for the calls: active = hit-call score of the fitted dose curve at least 0.9, where 1 is the maximum; inactive = score below 0.9.

Read-out in the experiment: Monocyte Chemoattractant Protein-1 (MCP1), CCL2 (gene 6347)
Nature of the experiment: BSK_SAg_MCP1: BioMAP Diversity Plus: SAg Assay for Monocyte Chemoattractant Protein-1 (MCP1) Biomarker Activity (AID 2283090). To be noted: primary human HUVEC with PBMC; actives raise or lower the signal. The protocol:
BSK_SAg is a cell-based, multiplexed-readout assay that uses umbilical vein endothelium and peripheral blood mononuclear cells, a human vascular primary cell co-culture, with measurements taken at 24 hours after chemical dosing in a 96-well plate.BSK_SAg_MCP1 is an assay component measured in the BSK_SAg assay. It measures MCP-1 antibody related to regulation of gene expression using ELISA technology.Data from the assay component BSK_SAg_MCP1 was analyzed into 1 assay endpoint. This assay endpoint, BSK_SAg_MCP1, was analyzed with bidirectional fitting relative to DMSO as the negative control and baseline of activity. Using a type of binding reporter, gain or loss-of-signal activity can be used to understand changes in the signaling as they relate to the gene CCL2. Furthermore, this assay endpoint can be referred to as a primary readout, because this assay has produced multiple assay endpoints where this one serves a signaling function. To generalize the intended target to other relatable targets, this assay endpoint is annotated to the cytokine intended target family, where the subfamily is chemotactic factor.
The levels of cell surface (or secreted, indicated by the prefix "s") biomarker endpoints were measured by ELISA. Overt cytotoxicity to cells in confluent adherent cultures (all systems other than the BT system) was assessed by measuring total protein levels using sulforhodamine B (SRB) staining in parallel cultures at the time of biomarker measurements, indicated as SRB endpoints. For proliferation assays for adherent cell types, individual cell types are cultured at sub-confluence and relative cell numbers quantified by SRB staining at time points optimized for each system (48 h: 3C and CASM3C systems; 72 h: BT and HDF3CGF systems; 96 h: SAg system). SRB was performed by staining cells with 0.1% SRB after fixation with 10% TCA and reading wells at 560 nm.Viability and proliferation of PBMC (T cells) was quantified by Alamar Blue reduction for the SAg and BT systems. For PBMC viability (referred to as PBMC Cytotoxicity within the assay endpoint names), cells were plated (75,000/well in a 96-well plate) and then chemical samples added for 1 h before addition of activators, SEB and TSST-1 (20 ng/mL final concentration each). Cells were incubated for 90 h. Then, Alamar Blue (20 uL/well) (Invitrogen, Cat DAL1100) was added for 6 h, and the plates were read with a fluorescence microplate reader at 546/580 nm (excitation/emission). For PBMC proliferation, cells were plated and activated as above but incubated for only 16 h prior to addition of Alamar Blue. Plates were read after 6 h.
For `C=CC(=O)OCC(CC)CCCC` (centres undefined), the result was inactive.
`[Cd+2].[Cl-].[Cl-]`: the AC50 (as a rule, the concentration at which the activity in the assay is half-maximal) was 33 µM (active) and 34.4 µM (active).
On to `CC(C)CCCCCCCOC(=O)c1ccccc1C(=O)OCCCCCCCC(C)C`, for which the outcome was inactive.
For the molecule `O=C(O)CCCc1ccc(N(CCCl)CCCl)cc1`, the AC50 was 20 µM (active) and 27.2 µM (active).
Same read-out and setting: under `Oc1ccc(C2(c3ccc(O)cc3)c3ccccc3-c3ccccc32)cc1` stands 11.8 µM (active) and 11.2 µM (active).
For the molecule `O=[N+]([O-])O`, the result was inactive.
Regarding `CCCCCCCCCCCC#N`, the AC50 is 33 µM (active).
As for `O=C1C=CC(=O)C=C1`, the concentration at half-maximal activity (AC50) was 31.4 µM (active) and the outcome was inactive.
`CC(C)(C)C(=O)CCl`: the result was inactive.
On the same count and under the same terms, under `CC(C)COP(=O)(OCC(C)C)OCC(C)C` stands “inactive”; under `CC1(C)[C@H](C(=O)O[C@H](C#N)c2cccc(Oc3ccccc3)c2)[C@@H]1C=C(Br)Br`, “inactive”; under `Clc1ccc(-c2ccccc2)cc1`, “inactive”.
Same read-out and setting: under `O=S(=O)(c1ccccc1)c1ccccc1` stands “inactive”; under `O=c1[nH]c(Cl)c(Cl)cc1Cl`, “inactive”.
The same measure, in the same setting: under `CCc1cc(C)cc(CC)c1-c1c(OC(=O)C(C)(C)C)n2n(c1=O)CCOCC2` stands “inactive”.
Take `Cc1ccc(OP(=O)(Oc2ccc(C)cc2)Oc2ccc(C)cc2)cc1` (tested in a mixture with another compound): the concentration at half-maximal activity (AC50) is 20 µM (active).
In the case of `O=P1(NCCCl)OCCCN1CCCl` (centres undefined), the result was inactive.
Same read-out and setting: under `CCCC[N+](CCCC)(CCCC)CCCC` stands “inactive”; under `COc1ccc(CO)cc1`, “inactive”.
Consider `O=[N+]([O-])C=Cc1ccccc1`, for which the concentration at half-maximal activity (AC50) was 20 µM (active).
As to `O=c1c2ccccc2c(=O)c2c1cc(Cl)c1[nH]c3c([nH]c12)c(Cl)cc1c(=O)c2ccccc2c(=O)c13`, the result was inactive.
As to `CC(C)CCCCCCCOP(=O)(Oc1ccccc1)Oc1ccccc1`, the AC50 was 20 µM (active).
Turning to `O=C(CCl)c1ccccc1`, the half-maximal activity concentration (AC50) is 6.73 µM (active).
For `Oc1cc(Cl)ccc1Cl`, the outcome was inactive.
On the same count and under the same terms, under `N#CCCCCC#N` stands “inactive”.
With `O=C1C(Cl)=C(Cl)C(=O)C(Cl)=C1Cl`, the AC50 is 37.9 µM (active).
Consider `C=CCN(CC=C)C(=O)C(Cl)Cl`, for which the result was inactive.
With `O=[N+]([O-])c1ccc(Cl)cc1`, the outcome was inactive.
The same measure, in the same setting: under `c1ccc(Nc2ccc3ccccc3c2)cc1` stands “inactive”.
Take `CCCOC(=O)c1ccccc1C(=O)OCCC`: the AC50 is 20 µM (active).
Same read-out and setting: under `COC(C)(C)CCC[C@H](C)C/C=C/C(C)=C/C(=O)OC(C)C` stands 20 µM (active); under `CC(C)(c1cc(Cl)c(O)c(Cl)c1)c1cc(Cl)c(O)c(Cl)c1`, 31.9 µM (active).
For the molecule `COCC(=O)N(c1c(C)cccc1C)N1CCOC1=O`, the result was inactive.
Still for that read-out and setting: under `CC(=O)/C=C/c1ccccc1` stands “inactive”; under `Nc1ccc(-c2ccc(N)c(N)c2)cc1N`, “inactive”.
Still for that read-out and setting: under `CC(C)(C)C(O)C(Oc1ccc(-c2ccccc2)cc1)n1cncn1` (centres undefined) stands “inactive”.
`CCC(C)c1cc([N+](=O)[O-])cc([N+](=O)[O-])c1OC(=O)C=C(C)C` (centres undefined): the AC50 is 12.6 µM (active).
Regarding `CNC(=O)Oc1cc(C)c(SC)c(C)c1`, the outcome was inactive.
